Relative growth data for 41 compounds are collected here from the supplement of paper PMC9446081.

Hit rate of the full screen: of about 39,000 compounds, about 220 (0.56%) showed activity. The sample as a whole holds a higher share of actives than the screen did. A number with no mark means an inactive call.
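Note: Wild-type cells incubated without shaking, value is the mean of two biological replicates.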

The test relates to Escherichia coli K-12 BW25113. In words: relative growth (OD600 normalised to plate interquartile mean) (fraction); higher = less growth inhibition, active = 0.2 or less. The following applies: 50 µM; LB; incubation time: overnight (16-24 h).
`CNC(=O)CN1CCOC[C@@]2(C1)CN(C(=O)c1ccn[nH]1)CCO2`: the relative growth is 0.952.

Consider `COC1(NC(=O)C(C(=O)[O-])c2ccc(O)cc2)C(=O)N2C(C(=O)[O-])=C(CSc3nnnn3C)COC21.[Na+].[Na+]` (stereo unspecified), for which the relative growth was 0.0483 (active).

Take `CC(NCCCc1cccc(C(F)(F)F)c1)c1cccc2ccccc12.Cl` (stereo unspecified): the relative growth is 0.0467 (active).

As for `Cc1noc(C)c1NC(=O)N(C)C[C@@H]1OCCCC[C@H](C)Oc2ccc(NC(=O)CCC(F)(F)F)cc2C(=O)N([C@H](C)CO)C[C@@H]1C`, the relative growth is 0.979.

`CC(=O)OCC1=C(C(=O)[O-])N2C(=O)C(NC(=O)Cc3cccs3)C2SC1.[Na+]` (stereo unspecified): the relative growth was 0.0435 (active).

Take `COC(=O)c1cn(CC(=O)N2CCN(C)CC2)nn1`: the relative growth was 0.978.

`C/C=C/c1ccc2c(c1)O[C@@H](CN(C)Cc1ccc(C(=O)O)cc1)[C@@H](C)CN([C@@H](C)CO)S2(=O)=O`: the relative growth is 1.02.

Consider `C[C@H]1CN([C@@H](C)CO)C(=O)c2cc(NC(=O)Nc3ccc(F)cc3)ccc2O[C@H]1CN(C)S(C)(=O)=O`, for which the relative growth was 1.02.

`NC[C@H]1OB(O)c2c(OCCO)ccc(Cl)c21`: the relative growth is 0.982.

Consider `CN1CCN(c2c(F)cc3c(=O)c(C(=O)O)cn4c3c2SCC4)CC1`, for which the relative growth was 0.0436 (active).

On to `Cc1cc(O)c(C=O)c(O)c1C(=O)O`, for which the relative growth is 1.07.

For the compound `C[C@@H]1CN([C@H](C)CO)C(=O)c2cc(NS(=O)(=O)c3cccs3)ccc2O[C@H]1CN(C)Cc1ccc(-c2ccccc2)cc1`, the relative growth was 0.997.

Regarding `CN(C)CCC=C1c2ccccc2COc2ccccc21.Cl`, the relative growth is 1.03.

Turning to `O=C1OCCN1N=Cc1ccc([N+](=O)[O-])o1`, the relative growth is 0.0457 (active).

For the compound `Cc1ccc(S(=O)(=O)N(C)C[C@@H]2Oc3ccc(NS(=O)(=O)c4cccs4)cc3CC(=O)N([C@H](C)CO)C[C@H]2C)cc1`, the relative growth was 1.

As for `COc1ccc(S(=O)(=O)N2C[C@H](O)COC[C@@H]3O[C@@H](CC(=O)NCCCN4CCOCC4)CC[C@H]32)cc1`, the relative growth is 0.999.

With `CCOC(=O)OC(C)OC(=O)C1N2C(=O)C(NC(=O)C(N)c3ccccc3)C2SC1(C)C.Cl` (stereo unspecified), the relative growth was 0.0511 (active).

Turning to `C[C@@H]1CCCCO[C@H](CN(C)Cc2ccc(C(F)(F)F)cc2)[C@H](C)CN([C@@H](C)CO)C(=O)c2cc(NS(=O)(=O)c3ccc(Cl)cc3)ccc2O1`, the relative growth was 1.03.

Take `CO[C@@H]1CN(C)C(=O)c2cc(NC(=O)c3ccccc3)ccc2OC[C@@H](C)N(C(=O)CN(C)C)C[C@@H]1C`: the relative growth is 0.926.

Turning to `COc1ccc(S(=O)(=O)Nc2ccc3c(c2)C(=O)N([C@H](C)CO)C[C@H](C)[C@H](CN(C)C(=O)Nc2ccccc2)OCCCC[C@@H](C)O3)cc1`, the relative growth is 0.996.

For `C[C@@H]1CN([C@H](C)CO)S(=O)(=O)c2ccc(Br)cc2O[C@@H]1CN(C)C(=O)NC1CCCC1`, the relative growth is 0.989.

On to `NC(C(=O)NC1C(=O)N2C(C(=O)O)=C(Cl)CSC12)c1ccccc1` (stereo unspecified), for which the relative growth was 0.0491 (active).

Regarding `CCCCC(O)c1ccccc1` (stereo unspecified), the relative growth is 0.973.

For the compound `CC[C@H](C)C[C@H](C)CCCCCCCCC(=O)N[C@H]1C[C@@H](O)[C@@H](NCCN)NC(=O)[C@@H]2[C@@H](O)CCN2C(=O)[C@H]([C@H](O)CCN)NC(=O)[C@H]([C@H](O)[C@@H](O)c2ccc(O)cc2)NC(=O)[C@@H]2C[C@@H](O)CN2C(=O)[C@H]([C@@H](C)O)NC1=O`, the relative growth was 0.173 (active).

Regarding `C[C@H](CO)N1C[C@H](C)[C@@H](CN(C)CC2CC2)Oc2c(NS(=O)(=O)c3cn(C)cn3)cccc2C1=O`, the relative growth is 0.999.

In the case of `CC1=C(C(=O)O)N2C(=O)[C@@H](NC(=O)[C@@H](N)c3ccccc3)[C@H]2SC1`, the relative growth is 0.998.

For the compound `CN(C)CC(=O)N[C@@H]1CC[C@@H](CC(=O)O)O[C@@H]1CO`, the relative growth is 0.983.

In the case of `CC[C@@H]1OC(=O)[C@@H](C)[C@H](O[C@H]2C[C@@](C)(OC)[C@@H](O)[C@H](C)O2)[C@@H](C)[C@H](O)[C@@](C)(O[C@@H]2O[C@H](C)C[C@H](N(C)C)[C@H]2O)C[C@H](C)C(=O)[C@@H](C)[C@H](O)[C@@]1(C)O`, the relative growth is 0.427.

Consider `C[C@H]1CCCCO[C@H](CN(C)S(C)(=O)=O)[C@@H](C)CN([C@@H](C)CO)C(=O)c2cc(NC(=O)c3ccncc3)ccc2O1`, for which the relative growth is 1.01.

Turning to `C[C@H]1CN([C@@H](C)CO)C(=O)c2cc(NS(=O)(=O)c3cn(C)cn3)ccc2O[C@H]1CN(C)Cc1ccc(C(=O)Nc2ccccc2N)cc1`, the relative growth was 1.04.

In the case of `CCn1cc(C(=O)N2CCN(C)CC2)c(=O)c2cc(S(=O)(=O)N(C)C)ccc21`, the relative growth is 0.974.

For the compound `Cc1noc(C)c1NC(=O)N(C)C[C@H]1Oc2ccc(NS(=O)(=O)c3cn(C)cn3)cc2C(=O)N([C@H](C)CO)C[C@H]1C`, the relative growth is 0.989.

As for `O=C1CN(N=Cc2ccc(-c3ccc([N+](=O)[O-])cc3)o2)C(=O)[N-]1.[Na+]`, the relative growth is 1.06.

Turning to `O=c1c(O[C@@H]2O[C@H](CO)[C@@H](O)[C@H](O)[C@@H]2O[C@H]2OC[C@](O)(CO)[C@H]2O)c(-c2ccc(O)c(O)c2)oc2cc(O)cc(O)c12`, the relative growth was 1.02.

Take `COc1ccc(C2=C(NC(=O)c3ccc(OC)cc3-c3cccc(OC)c3)C(=O)c3ccccc3C2=O)cc1`: the relative growth is 1.01.

For `Nc1nnc(-c2ccc([N+](=O)[O-])o2)o1`, the relative growth was 0.258.

`CNC1C(O)C(NC)C2OC3(O)C(=O)CC(C)OC3OC2C1O.Cl.Cl` (stereo unspecified): the relative growth was 0.048 (active).

Regarding `C[C@H]1CN([C@@H](C)CO)C(=O)c2cccc(NS(=O)(=O)c3cccs3)c2O[C@@H]1CN(C)S(=O)(=O)c1ccc(F)cc1`, the relative growth was 1.02.

Consider `O=C(C[C@H]1C[C@H]2c3cc(NC(=O)Cc4ccncc4)ccc3O[C@H]2[C@H](CO)O1)NCCN1CCCCC1`, for which the relative growth is 1.02.

Turning to `CCCCCc1ccccn1`, the relative growth was 0.974.

Take `COCCc1nc2c([nH]1)c(=O)n(C)c(=O)n2C`: the relative growth is 0.97.
